# Sampled rows, rich in hits. Any-hit rate of the full collection: about 0.95%.
# RE007 growth inh: less growth of the S. pombe RE007 Vpr strain | S. pombe RE007 Vpr strain, BacTiter-Glo ATP luminescence, 24 h | Potency, µM (doses to about 92.2 µM), inactives show at the highest dose activity change, negative = less growth, most hits filed as inhibitors | 360,000 compounds, 0.21% hits | AID 651644; active means well fitted falling curve with a large enough effect; inconclusive means small, poorly fitted or top-dose-only effect; inactive means no such curve, though single readings can be large or run the other way; further: nearly all actives have a fitted effect of over 50% in size
#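 Fission yeast strain RE007, carrying one chromosomally integrated HIV-1 vpr copy, was seeded at OD 0.01 in PMG+AL medium with 23 nL pinned compound. After 24 h at 30 °C and 99% humidity, viability was read by BacTiter-Glo luminescence.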
# Giardia FBPA inh-1: inhibitors of Giardia lamblia fructose-1,6-bisphosphate aldolase; Potency, µM (series often up to 59.6 µM), inactives show at the top dose activity, negative = inhibition, actives largely listed as inhibitors; purified Giardia FBPA; 290,000 compounds, 0.71% hits; further: nearly all actives have a fitted effect of over 55% in size
# Target sequence (A8B2U2 whole entry, looked up): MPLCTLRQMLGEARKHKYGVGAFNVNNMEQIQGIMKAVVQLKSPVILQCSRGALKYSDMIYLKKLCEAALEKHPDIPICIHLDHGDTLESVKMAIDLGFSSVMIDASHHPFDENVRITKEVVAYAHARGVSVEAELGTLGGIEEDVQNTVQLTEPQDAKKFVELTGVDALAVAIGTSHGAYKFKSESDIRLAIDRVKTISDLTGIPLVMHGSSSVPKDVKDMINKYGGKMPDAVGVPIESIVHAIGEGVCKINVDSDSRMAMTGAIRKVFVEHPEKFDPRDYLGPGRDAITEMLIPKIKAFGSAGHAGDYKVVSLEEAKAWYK
#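 40 nM FBPA preincubated 10 min at RT with compound (up to 57.5 uM final), then substrate plus GAPDH/TPI/NAD/arsenate coupling and diaphorase/resazurin added. Fluorescence read after 20 min at RT, 525/598 nm.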
# Tb PYK inh: inhibitors of Trypanosoma brucei pyruvate kinase; Q57TT1; TbPYK enzyme, Kinase-Glo Plus ATP luminescence, 45 min; Potency, µM (titrated, usually from 76.8 µM), inactives show top-dose activity, negative = inhibition, actives largely listed as inhibitors; 410,000 compounds, 0.12% hits; further: nearly all actives have a fitted effect of over 50% in size
#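 Activity of T. brucei pyruvate kinase was followed by Kinase-Glo Plus luminescence after the enzyme reacted 45 min at room temperature with 130 uM ADP (final) and substrate. Test compounds were added before ADP at multiple concentrations.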
# LmPK inhibitor: blocks Leishmania mexicana pyruvate kinase activity | Potency, µM (highest dose often 57.5 µM), without a hit: at the highest dose activity change, negative = inhibition, usual class: inhibitors | Q27686 | purified LmPK, Kinase-Glo ATP luminescence, 1 h | 290,000 compounds, 0.37% hits | AID 1721
#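 0.1 nM LmPK, 0.5 mM PEP, 0.1 mM ADP; 50 mM imidazole pH 7.2, 7 mM MgCl2, 50 mM KCl; 1 h RT. Kinase-Glo luminescence readout, normalized to no-enzyme (full inhibition) and uninhibited wells.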
# Giardia growth: inhibitors of Giardia lamblia growth | shares compounds with Giardia FBPA inh-1 | Giardia lamblia trophozoite growth inhibition | Potency, µM (series often up to 57.5 µM), for the others: top-dose activity change, negative = inhibition, actives largely listed as inhibitors | 1,500 compounds, 5% hits;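 further: trophozoites exposed to compound for 48 h at 37 °C; nearly all actives have a fitted effect of over 70% in size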
# Mammalian tox: mammalian cytotoxicity of Giardia aldolase inhibitor hits. shares compounds with Giardia FBPA inh-1. mammalian cell viability counter-screen, qHTS. Potency, µM (doses to about 57.5 µM), for inactives: at the highest dose viability change, negative = toxicity, most hits filed as inhibitors. 1,500 compounds, 4% hits;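 further: Chinese hamster ovary cells used as mammalian cytotoxicity surrogate; viability measured as cellular ATP by luminescence; compound exposure lasted 48 h before reading; nearly all actives have a fitted effect of over 60% in size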
# Giardia FBPA inh-2: confirmation of Giardia fructose-bisphosphate aldolase inhibitors; shares compounds with Giardia FBPA inh-1; purified Giardia aldolase enzyme activity, qHTS; Potency, µM (highest dose often 57.5 µM), for inactives: at the highest dose activity change, negative = inhibition, hits mostly inhibitors; 1,500 compounds, 5% hits; AID 2787; further: nearly all actives have a fitted effect of over 45% in size
# Rabbit FBPA inh: blocks rabbit muscle aldolase in Giardia aldolase selectivity test; shares compounds with Giardia FBPA inh-1; Rabbit muscle FBPA enzyme inhibition, selectivity counter-screen; Potency, µM (titrated, usually from 57.5 µM), without a hit: top-dose activity, negative = inhibition, hits mostly inhibitors; 1,500 compounds, 4% hits; further: nearly all actives have a fitted effect of over 60% in size
# Target sequence (P00883 whole entry, looked up): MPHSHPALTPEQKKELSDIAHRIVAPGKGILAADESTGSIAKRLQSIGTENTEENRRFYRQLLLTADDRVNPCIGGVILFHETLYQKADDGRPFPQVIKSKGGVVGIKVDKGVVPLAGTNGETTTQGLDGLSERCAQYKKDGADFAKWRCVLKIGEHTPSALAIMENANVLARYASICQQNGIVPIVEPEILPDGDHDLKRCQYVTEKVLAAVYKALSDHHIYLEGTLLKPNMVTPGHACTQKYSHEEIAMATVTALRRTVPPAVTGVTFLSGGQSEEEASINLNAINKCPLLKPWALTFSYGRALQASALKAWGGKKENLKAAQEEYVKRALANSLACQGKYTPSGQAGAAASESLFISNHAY
# GAPDH counter: GAPDH inhibition flagged for Giardia aldolase hits | GAPDH coupling enzyme counterscreen, biochemical, qHTS | AID 2795 | shares compounds with Giardia FBPA inh-1 | 1,500 compounds, 6% hits | Potency, µM (titrated, usually from 57.5 µM), without a hit: at the top dose activity change, negative = inhibition, usual class: inhibitors; further: nearly all actives have a fitted effect of over 55% in size
# An asterisk follows results filed as active; ? = inconclusive; . = not tested or not shown; [ ] = another dose, or the depositor's remark. Unless noted, the call rests on the fitted dose curve; in most records, active means well fitted curve in the direction sought with a large enough effect; inconclusive means small, poorly fitted or top-dose-only effect, or another doubt; inactive means no such curve, though single readings can be large; an effect the other way counts as inactive or inconclusive. On the % scale 0 is the no-effect control and ±100 the full control effect; potency means the concentration at half of the fitted maximal effect.
SMILES,RE007 growth inh,Giardia FBPA inh-1,Tb PYK inh,LmPK inhibitor,Giardia growth,Mammalian tox,Giardia FBPA inh-2,Rabbit FBPA inh,GAPDH counter
O=C(c1cccc(Cl)c1)N1CCN(CCCc2ccccc2)CC1,-4%,13µM*,23%,-3%,-9%,5%,0%,-2%,-12%
CCN(CC)c1ccc(N=Cc2c(C)[nH]c3ccccc23)cc1,-12%,?,-6%,2%,5%[38.3 µM],-22%,?,?,?
N#Cc1ccccc1NC(=O)COC(=O)c1cccs1,-10%,.,4%,.,.,.,.,.,.
COc1cc(NC(=O)CSc2nc3ccccc3cc2Cc2ccccc2)cc(OC)c1,12%,-12%,-3%,-6%,.,.,.,.,.
CCOC(=O)Cc1csc(NC(=S)NC(=O)c2ccc(Cl)cc2)n1,-15%,?,2%,-14%,.,.,.,.,.
O=C(O)c1ccc(/C=C/c2ccc3cccc(O)c3n2)cc1,-9%,18µM*,-6%,-21%,27%,-8%,4µM*,?,?
O=C1NC(=O)N(c2ccc(Cl)cc2)C(=O)/C1=C/c1ccc2c(c1)CCN2Cc1ccccc1Cl,2%,.,1%,.,.,.,.,.,.
COc1ccc(NC(=O)c2c(-c3ccc(C)cc3)nnc3ccccc23)cc1Cl,.,.,1%[15.4 µM],.,.,.,.,.,.
O=C(NC(=S)NNC(=O)c1cnccn1)c1ccc(F)cc1,-4%,5%,-11%,9%,.,.,.,.,.
Cc1nnc(SCC(=O)N2CCN(S(=O)(=O)c3ccccc3)CC2)[nH]c1=O,8%,-14%,-11%,7%,.,.,.,.,.
COc1cc(C(=O)O/N=C2/C=C(C)C(=O)C=C2C)cc(OC)c1OC,-12%,6.3µM*,-4%,1%,5%[10.4 µM],-29%,14µM*,6.3µM*,3.2µM*
CCOC(=O)c1cnc(-c2ccc(C(F)(F)F)cn2)[nH]c1=O,4%,5µM*,-7%,1%,?,-7%,-6%,-9%,-10%
CSC1=NC2(CCN(C(=O)NC3CCCCC3)CC2)N=C1c1ccc(C)cc1,.,.,8%,.,.,.,.,.,.
CCC(NC(=O)NNC(N)=S)(C(F)(F)F)C(F)(F)F,-4%,20µM*,-8%,-2%,17%,9%,6%,3%,7%
CCn1nc(C)cc1-c1n[nH]c(=S)n1N,-8%,7.1µM*,?,2%,17%,21%,7%,-3%,14%
CC1CCN(C(=O)CSc2nc3c(cnn3-c3ccccc3)c(=O)[nH]2)CC1,14%,1%,1%,2%,.,.,.,.,.
CCC(C)N1C(=O)/C(=C/c2ccc3c(c2)CCN3CCCCl)C(=O)NC1=S (stereo not given),-13%,11µM*,?,-22%,6%[10.4 µM],-5%,?,-8%,6%
O=C(NC(=S)N(CCO)Cc1ccccc1)c1ccc(S(=O)(=O)N2CCCC2)cc1,-15%,8.9µM*,-1%,4%,0%[10.4 µM],7%,4%,8%,10%
COc1ccc(CNC(=O)Cn2ncc3c(=O)oc4ccc(C)cc4c32)c(OC)c1,.,.,4%,.,.,.,.,.,.
COCc1cc(=O)[nH]c(=S)[nH]1,23%,4.5µM*,-7%,-2%,?,-4%,5%,1%,13%
COC(=O)c1cccnc1NC(=S)NNC(=O)c1ccncc1,1%[3.69 µM],7.1µM*,.,2%,65%,20%,-7%,8%,-20%
O/N=C/c1ccc2cccc(O)c2n1,-24%,7.1µM*,-1%,2%,9%[10.4 µM],-10%,2µM*,-29%,-28%
CCc1ccc(NC(=O)Cn2c(=O)n(CCCCC(=O)NCc3ccc4c(c3)OCO4)c(=O)c3ccccc32)cc1,.,.,-1%,.,.,.,.,.,.
CCn1c(=O)c2cc(C(=O)Nc3cc(F)ccc3F)sc2c2ccccc21,.,.,0%,.,.,.,.,.,.
Cc1cc(C=C2C(=O)N(C)C(=S)N(C)C2=O)c(C)n1-c1cccnc1,.,3.2µM*,?,0%,-29%,7%,-12%,-7%,-29%
SMILES,RE007 growth inh,Giardia FBPA inh-1,Tb PYK inh,LmPK inhibitor,Giardia growth,Mammalian tox,Giardia FBPA inh-2,Rabbit FBPA inh,GAPDH counter
Cc1ccc(NC(=O)CSCc2cnn(-c3ccccc3)c2-n2cccc2)c(Cl)c1,.,.,4%,.,.,.,.,.,.
FC(F)(F)c1cc(Cc2nc3ccccc3n2C(CCc2ccccc2)c2nc3ccccc3[nH]2)cc(C(F)(F)F)c1 (stereo not given),7%,.,.,.,.,.,.,.,.
CC[C@H](C)[C@@H](NC(=O)O[C@@H]1C(=O)c2ccc(OC)cc2O[C@H]1c1cccc(C(F)(F)F)c1)C(=O)OC,.,1%,.,.,.,.,.,.,.
Cc1ccc(CN2CCN(C(=O)c3ccncc3)CC2)cc1,-21%,18µM*,1%,-6%,2%,3%,6%,7%,7%
Cc1ccc(-n2c(C)cc(C=C3C(=O)N(C)C(=O)N(C)C3=O)c2C)cc1,4%,.,1%,.,.,.,.,.,.
CCC(C)N(C)C1CCN(C(=S)Nc2cccc(SC)c2)CC1 (stereo not given),-7%,10µM*,-2%,0%,8%[38.3 µM],-18%,-4%,-4%,-3%
COC(=O)c1ccc(NC(=O)CN2CCOCC2)cc1,2%,1%,-9%,-3%,.,.,.,.,.
CC(C)N(CC#CCC(O)(c1ccccc1)C1CCCC1)CCO (stereo not given),17%,10µM*,-9%,6%,4%[38.3 µM],-3%,2%,1%,0%
CCOc1ccc(N2CC(c3nc4ccccc4n3CCCOc3ccc(OC)cc3)CC2=O)cc1 (stereo not given),.,.,13%,.,.,.,.,.,.
O=C(CSc1ncccc1C(=O)Oc1ccccc1Cl)Nc1ccc(C(F)(F)F)cc1Cl,.,.,-5%,.,.,.,.,.,.
O=C(CNCc1cccs1)Nc1ccc(N2CCCCCC2)cc1,15%,18µM*,5%,-5%,?,-11%,-15%,-14%,-13%
COc1ccc(CCNC(=O)Cn2c(=O)n(-c3ccc(OC)c(OC)c3)c(=O)c3ccccc32)cc1OC,.,.,-4%,.,.,.,.,.,.
Cn1c(-c2ccccc2)c(C(=O)CC#N)c2ccccc21,-5%,7%,-1%,-1%,.,.,.,.,.
Cn1nnc(NC(=S)NC(=O)/C=C/c2ccco2)n1,-9%,3.5µM*,-22%,13%,-28%[38.3 µM],-2%,-19%,-20%,-23%
COc1ccc(NC(=O)C(NC(=O)/C=C\c2ccc3c(c2)OCO3)c2ccccc2)cc1 (stereo not given),.,.,9%,.,.,.,.,.,.
NC(=O)C1(N2CCCCC2)CCN(C(=S)Nc2ccc(S(N)(=O)=O)cc2)CC1,-6%,7.9µM*,?,2%,87%,-3%,-23%,-15%,-20%
Cc1ccc(S(=O)(=O)N2CCN(C(=O)CSc3nnc(C)c(=O)[nH]3)CC2)cc1,3%,28µM*,-15%,18%,?,5%,6%,14%,22%
COc1ccccc1CN1CCN(C(=O)COc2ccc3ccccc3c2)CC1,-23%,20µM*,-1%,0%,11%[10.4 µM],7%,-2%,15%,1%
O=C(CNCc1cccs1)Nc1ccc(S(=O)(=O)N2CCCCC2)cc1,2%,?,12%,-4%,.,.,.,.,.

# Screening results as filed in PubChem BioAssay.
